Source: PubChem (several laboratories)
Sampled rows, rich in hits. Any-hit rate of the full collection: about 1.5%.
PrPC TRFRET: cell surface PrPC inhibition, primary TR-FRET screen; hit rate 0.43% among 370,000; inhibition, % at 13.8 µM; AID 720596; TR-FRET read-out; in the data active = inhibition above about 24%; note: 0% = median of the test wells and 100% = reference compound wells
MazF activator: MazEF (E. coli) toxin RNase activation | P0AE70 | FAM/BHQ RNA-DNA oligo cleavage fluorescence, 5 h | activation, % at 20 µM | hit rate 0.32% among 350,000 | AID 504720; in the data active = activation above about 50%
DUSP3 inh: inhibitors of human VHR1 phosphatase (DUSP3). P51452. recombinant VHR phosphatase, pNPP absorbance. inhibition, % at 13.3 µM. hit rate 0.52% among 290,000. AID 1654; in the data active = inhibition above about 50%
3CLpro inhibitor: SARS-CoV 3CLpro protease inhibition. P0C6X7. recombinant SARS-CoV 3CLpro, quenched FRET peptide cleavage. inhibition, % at 6 µM. hit rate 0.14% among 290,000. AID 1706; in the data active = inhibition above about 12%
PrP 5UTR inh: inhibition of PrP 5' UTR reporter expression; cell-based PrP 5' UTR mRNA reporter, plate reader; inhibition, % (concentration not given with the values); hit rate 0.35% among 340,000; AID 488862; in the data active = inhibition above about 52%; note: 0 = median of the neutral control wells
Mtb hypoxia inh: reduces hypoxia-regulated biosensor signal in M. tuberculosis; hit rate 0.1% among 300,000; fluorescence inhibition, % (test concentration not listed); M. tuberculosis hypoxia-regulated fluorescent reporter, fluorescence; in the data active = fluorescence inhibition mostly above about 23%, no sharp cut-off; inactive = mostly below about 17%
PrP UTR cherry: prion 5' UTR mRNA inhibition, cherry-pick retest. hit rate 48% among 1,100. shares compounds with PrP 5UTR inh. cell-based prion protein 5' UTR reporter, plate reader. inhibition, % at 2.5 µM; in the data active = inhibition above about 54%
PrPC confirm: confirmation of inhibitors of cell surface human prion protein; hit rate 65% among 1,500; cell surface PrPC level, TR-FRET; shares compounds with PrPC TRFRET; inhibition, % at 13.8 µM; in the data active = inhibition above about 25%
LD9 cytotox: kills or reduces viability of LD9 cells in PrPc counter-screen; AID 743201; shares compounds with PrPC TRFRET; inhibition, % at 13.8 µM; LD9 cells cytotoxicity, luminescence viability; hit rate 29% among 1,500; in the data active = inhibition above about 9.5%
* marks the source's active call; other numbers are inactive results.

For Cc1cc(C(=O)CN2C(=O)c3ccccc3S2(=O)=O)c(C)n1CC1CCCO1 (stereo unspecified) the results were PrPC TRFRET -4, MazF activator 6, DUSP3 inh 30, 3CLpro inhibitor 2, PrP 5UTR inh 88*, Mtb hypoxia inh 6 and PrP UTR cherry 86*.
`O=C(CCc1nc2ccccc2c(=O)[nH]1)N1CCN(C/C=C/c2ccccc2)CC1` gave PrPC TRFRET 11, MazF activator 5, DUSP3 inh 7, 3CLpro inhibitor -2, PrP 5UTR inh -7 and Mtb hypoxia inh 4.
Screening C=C1C(=O)O[C@@H]2C[C@@H](C)[C@@H]3C=CC(=O)[C@@]3(C)[C@@H](OC(=O)CC(=O)O[C@H]3[C@@H]4C(=C)C(=O)O[C@@H]4C[C@@H](C)[C@@H]4C=CC(=O)[C@]43C)[C@H]12 returned PrPC TRFRET 98*, MazF activator 3, DUSP3 inh 4, PrP 5UTR inh 95*, PrP UTR cherry 98*, PrPC confirm 99* and LD9 cytotox 99*.
O=C(CN1C(=O)NC(c2ccccc2)(c2ccccc2)C1=O)NCc1ccccc1 was read as PrPC TRFRET 4, MazF activator -2, PrP 5UTR inh -1 and Mtb hypoxia inh -1.
For Cc1cccc(Oc2ncnc(N)c2[N+](=O)[O-])c1C the results were PrPC TRFRET -3, MazF activator 1, DUSP3 inh 30, 3CLpro inhibitor 6, PrP 5UTR inh -10 and Mtb hypoxia inh 2.
`O=[N+]([O-])c1ccc(NN=Cc2sc(N3CCOCC3)nc2-c2ccccc2)c(S(=O)(=O)Nc2ccccc2Cl)c1` gave Mtb hypoxia inh 18.
`CC(=O)O[C@H]1C(=O)[C@]2(C)[C@H]([C@H](OC(=O)c3ccccc3)[C@]3(O)C[C@H](OC(=O)[C@H](O)[C@@H](NC(=O)c4ccccc4)c4ccccc4)C(C)=C1C3(C)C)[C@]1(OC(C)=O)CO[C@@H]1C[C@@H]2O` gave PrPC TRFRET 28*, MazF activator 2, PrP 5UTR inh 53*, PrP UTR cherry 89*, PrPC confirm 25* and LD9 cytotox 4.
For CC1CCC/C=C/C2CC(O)CC2C(O)/C=C/C(=O)O1 (stereo unspecified) the results were PrPC TRFRET 89*, MazF activator 10, DUSP3 inh 20, 3CLpro inhibitor 5, PrP 5UTR inh 83*, PrP UTR cherry 88*, PrPC confirm 95* and LD9 cytotox 7.
For N#Cc1cn(C2OC(CO)C(O)C2O)c2ncnc(N)c12 (stereo unspecified) the results were PrPC TRFRET 26*, MazF activator -2, PrP 5UTR inh 58*, PrP UTR cherry 75*, PrPC confirm 30* and LD9 cytotox 40*.
OCC1OC(n2ccc3c(NO)ncnc32)C(O)C1O (stereo unspecified) was read as PrPC TRFRET 53*, MazF activator -10, PrP 5UTR inh 89*, PrP UTR cherry 85*, PrPC confirm 44* and LD9 cytotox 92*.
Screening CC(C)(C)[C@H]1COC(=O)CCCC/C=C\C[C@H](CC(=O)NCCO)C(=O)N1 returned PrPC TRFRET 2, MazF activator 6, PrP 5UTR inh 58* and PrP UTR cherry inconclusive.
`Cc1cc(C)cc(OC(C)c2ccnc3nc(N=CN(C)C)nn23)c1` (stereo unspecified) gave Mtb hypoxia inh 7.
`CCNC(=S)NNC(=O)c1cc(-c2ccc(OCC)cc2)nc2ccccc12` gave PrPC TRFRET -1, MazF activator -1, DUSP3 inh 23, 3CLpro inhibitor -8, PrP 5UTR inh 58*, Mtb hypoxia inh -1 and PrP UTR cherry 27.
For Cc1cc(C=C2C(=O)c3ccccc3C2=O)c(C)n1-c1ccccc1 the results were PrPC TRFRET -11, MazF activator 156*, DUSP3 inh 8, 3CLpro inhibitor -1, PrP 5UTR inh 75*, Mtb hypoxia inh 6 and PrP UTR cherry 62*.
CCOC(=O)CCCCCC(=O)Nc1ccc2c(c1)CC(=O)N(C(C)CO)CC(C)C(CN(C)C(=O)Nc1ccc3c(c1)OCO3)O2 (stereo unspecified) was read as Mtb hypoxia inh 12.
CCn1c(=N)n(CC(=O)C(C)(C)C)c2ccccc21 was read as PrPC TRFRET -2, MazF activator 0, DUSP3 inh -11, 3CLpro inhibitor 4, PrP 5UTR inh -2 and Mtb hypoxia inh 0.
COc1ccc(OC)c(N/C=C/C(=O)c2ccccc2)c1 was read as PrPC TRFRET 5, MazF activator -6, DUSP3 inh -4, 3CLpro inhibitor 4, PrP 5UTR inh 81* and PrP UTR cherry 61*.
Screening O=C(NN=Cc1ccc(N2CCOCC2)cc1)c1ccccn1 returned Mtb hypoxia inh 8.
For O=C(CCl)N(c1ccccc1)c1c[nH]c2ccccc12 the results were PrPC TRFRET -2, MazF activator 1, DUSP3 inh 17, 3CLpro inhibitor -5 and PrP 5UTR inh -43.
For Cc1ccc2nc(NC(=O)c3ccccn3)sc2c1 the results were PrPC TRFRET 25*, MazF activator 8, DUSP3 inh 52*, 3CLpro inhibitor 7, PrP 5UTR inh 89*, Mtb hypoxia inh 10, PrP UTR cherry 86*, PrPC confirm 61* and LD9 cytotox 77*.
CN(C)CCCON=C(c1ccccc1)c1ccncc1 was read as Mtb hypoxia inh 8.
Screening COc1ccc(CC2C(=O)NC(C)C(=O)N(C)C3C(=O)N(C)C(Cc4ccc(O)c(c4)Oc4ccc(cc4)C3O)C(=O)NC(C)C(=O)NC(C)C(=O)N2C)cc1 (stereo unspecified) returned PrPC TRFRET 87*, MazF activator 14, PrP 5UTR inh 53*, PrP UTR cherry 41, PrPC confirm 95* and LD9 cytotox 38*.
